This is an account of results in PMC4552634, “A New Set of Chemical Starting Points with Plasmodium falciparum Transmission-Blocking Potential for Antimalarial Drug Discovery” (PLoS ONE, 2015).

As a reminder, the % Inhibition is the change of the read-out against control, counted positive when it falls.

SMILES strings stand for the structures. Among all 13,000 compounds or so, about 3,200 (25%) showed an effect of 50% or more. The list shows a part of the results.

This experiment deals with P. falciparum stage V gametocytes. Further details: BacTiter-Glo ATP luminescence viability of purified stage V gametocytes in 384-well plates, per cent inhibition versus DMSO. As to conditions: 48 h, 5 µM; inhibitor.

As to `OC1(CNCc2ccccc2)CCN(CCc2c[nH]c3ccc(F)cc23)CC1` [TCMDC-131975], the “% Inhibition” value was 35.49%. With `COc1cc(CCNc2nc(NCc3cccc4ccccc34)nc(N3CCC(N)CC3)n2)ccc1O` [TCMDC-133444] the figure was -7.002%; with `CCN(CCCN1CCCCC1)c1cc(C)nc(Nc2cccc(C(F)(F)F)c2)n1` [TCMDC-132451], 9.673%; with `COc1ccc(CNC(=O)c2cc3c(=O)n4ccccc4nc3n(CCc3ccccc3)c2=N)cc1` [TCMDC-124474], -41.5%. For the compound `CC(C)(C)c1ccc(NC(=O)c2cccc(CN3CCCN(Cc4cccc(C#N)c4)CC3)c2)cc1` [TCMDC-135981], the “% Inhibition” value is reported as -19.29%. As for `CCOC(=O)C1=C(C)N=c2sc(=Cc3cc(Cl)ccc3O)c(=O)n2C1c1ccc(OC)cc1` (stereo not drawn) [TCMDC-124112], the figure is -5.89%; as for `FC(F)(F)c1cc(CNCCCNc2nc3ccncc3[nH]2)ccc1Cl` [TCMDC-140508], -5.854%; as for `COc1ccc(C(=O)NCc2ccccc2-c2ccc(C(C)(C)C)cc2)cc1O` [TCMDC-136716], -20.55%.

Regarding `O=S(=O)(c1c(Cl)cccc1Cl)N1CCCCC(c2ccc(C(F)(F)F)cc2)=N1` [TCMDC-134537], the “% Inhibition” value turned out to be 50.16%. `Clc1ccc(Nc2nc(NCc3ccccc3)nc(N/N=C/c3ccccn3)n2)cc1` [TCMDC-138557]: the “% Inhibition” value is 107.3%.

`O=C(Nc1ccc(OC2CCN(Cc3ccc(F)cc3)C2)c(Cl)c1)c1ccsc1` (stereo not shown) [TCMDC-133756]: the “% Inhibition” value worked out at -6.821%.

As for `Cc1[nH]c(C)c(-c2ccc(-c3ccc4c(c3)OCO4)nc2)c(=O)c1Br` [TCMDC-136161], the “% Inhibition” value is 79.48%. With `CC(C)(C)c1ccc(CNC(=O)c2cc(CNC3CCNC3)ccc2O)cc1` (stereo not shown) [TCMDC-140761] the figure was 47.42%; with `CC(C)CNCc1cccc(-c2cccc(CN(CCCN3CCN(C)CC3)C(=O)NC3CCCCC3)c2)c1` [TCMDC-140633], 106.9%.

Take `CCN(CC)CCN(Cc1ccc(-c2ccc(C(F)(F)F)cc2)nc1)C(=O)Cn1c(SCc2ccc(F)cc2)nc(=O)c2sccc21` [TCMDC-140573]: the “% Inhibition” value was 27.02%.

Take `Cc1cccc2[nH]c(-c3cccc(-c4cccc(CNCc5ccccc5)c4)c3)nc12` [TCMDC-132713]: the “% Inhibition” value stood at 10.68%. As for `CC(=O)NCCNCc1cccc(C(=O)NCc2cccc(C(F)(F)F)c2)c1` [TCMDC-140900], the figure is 22.07%; as for `O=C(/C=C/c1cccc(OC(F)(F)F)c1)NCCCCCN1CCC(c2c[nH]c3ccccc23)CC1` [TCMDC-139190], -40.78%; as for `Cc1ccc(Nc2ccnc3cc(-c4nccs4)ccc23)cc1C(O)c1ccccc1` (stereo not shown) [TCMDC-138338], -2.553%. With `COc1cccc(CNc2noc(-c3c(-c4ccccc4)noc3C)n2)c1OC` [TCMDC-134204] the figure was 10.03%; with `COc1ccc(Nc2nccc(-c3ccc4c(-c5ccsc5)cnc(N)c4c3)n2)cc1` [TCMDC-135552], 9.815%. Regarding `Cc1cc(OCCCNc2nc(NCCc3ccc(O)cc3)nc(N3CCNCC3)n2)c(Cl)c(C)c1Cl` [TCMDC-134048], the “% Inhibition” value is listed as -28.15%. With `Cc1cccc(-c2cc3cc(Nc4ccnc5cc(-c6nccs6)ccc45)ccc3[nH]2)c1` [TCMDC-138348], the “% Inhibition” value is on record as -37.38%. With `CCOc1cc2ncnc(Nc3ccc(OCc4ccccc4OC)c(OC)c3)c2cc1OCC` [TCMDC-131912] the figure was -29.04%; with `CCN1CCN(c2ccc(Nc3c4ccccc4nc4ccccc34)cc2)CC1` [TCMDC-124255], 96.72%; with `CC(C)(C)c1ccc(CN2CCC(CNC(=O)c3cc(-c4cccc(F)c4)cs3)C2)cc1` (stereo not drawn) [TCMDC-134444], 110.8%.

On to `CS(=O)(=O)c1ccc(CCNCc2ccc(-c3ccc(CNC4CCN(Cc5ccccc5)CC4)cc3)nc2)cc1` [TCMDC-141614], for which the “% Inhibition” value is listed as 33.12%. For the compound `CC[C@H]1CN2CC[C@H]1C[C@H]2[C@H](O)c1cc(N2CCCC(C(=O)N(CC)CC)C2)nc2ccc(OC)cc12` (stereo partly shown) [TCMDC-141434], the “% Inhibition” value is listed as 46.24%. As for `CC(C)NCc1ccc(-c2ccc(-c3nc4ccc(C(F)(F)F)cc4[nH]3)cc2)cc1` [TCMDC-132741], the figure is -41.38%; as for `O[C@H](c1cc(C(F)(F)F)nc2c(C(F)(F)F)cccc12)[C@@H]1CCCCN1` [TCMDC-123920], 23.74%; as for `Cc1[nH]c2ccccc2c1C(=O)CSc1nn(-c2ccccc2)c(=S)s1` [TCMDC-124893], 60.68%. With `Cc1ccc(CN2CCC(Oc3cccc(NC(=O)c4ccc(C(F)(F)F)cc4)c3)CC2)cc1` [TCMDC-133736] the figure was -34.39%. Turning to `CC(C)C[C@H](Nc1ccc(C#N)c2ccccc12)C(=O)N[C@@H]1CCCc2ccccc21` [TCMDC-136088], the “% Inhibition” value is listed as 59.15%.

Consider `CN1CCN(CCCN(Cc2ccc(-c3ccc(CNCc4ccc5c(c4)OCO5)cc3)cc2)C(=O)CCC2CCCC2)CC1` [TCMDC-140561], for which the “% Inhibition” value was determined as 102.2%.
